Pf growth 48h – inhibits P. falciparum growth in the first generation, 48 h | P. falciparum luciferase growth in erythrocytes, 48 h | Potency, µM (titrated, usually from 28.7 µM), hits mostly inhibitors | 310,000 tested, 5.9% active | AID 504832
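Compounds are pin-transferred into medium, infected erythrocytes (2% hematocrit, 0.1% parasitemia final) are added, and plates sit one parasite generation at 37 C in 5% CO2. Detection reagent is then added and luminescence measured.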
HCV inhibitor – blocks hepatitis C virus. 340,000 tested, 3.4% active. Huh7.5.1 HCVcc-Cre infection, luciferase reporter, 44 h. Potency, µM (highest dose often 41.8 µM), usual class: inhibitors. AID 651820
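Luciferase read-out (15 sec integration) after a 15 min room-temperature substrate step quantifies HCVcc-Cre infection. Cells, 1,000 per well, had compound added 4 h post-plating, then virus at ~0.5 moi, and were cultured 44 h.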
Lassa entry inh – Lassa virus entry inhibition; Lassa virus pseudotype entry inhibition, cell reporter; Potency, µM (doses to about 37.9 µM), hits mostly inhibitors; 300,000 tested, 1.2% active; AID 540256; calls by dose curve; tested in HEK293 cells; further: nearly all actives have a fitted effect of over 50% in size
Marburg entry inh – inhibitors of Marburg virus binding or cell entry | Marburg virus pseudotyped entry inhibition, cell reporter | Potency, µM (highest dose often 37.8 µM), most hits filed as inhibitors | 300,000 tested, 1.8% active; calls by dose curve; tested in HEK293 cells
HCMV inh – human cytomegalovirus inhibition | HFF cells, HCMV-luciferase reporter, 72 h; stronger effect = lower value | activity change, negative = inhibition, % at 57.5 µM | 410,000 tested, 4.5% active; in the data active means activity change below about -60%; inconclusive means no clear call, values can overlap the other calls; inactive means above about -39%
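Screen run at 2 compound doses on HFFs infected with reporter HCMV, MOI 1 PFU/cell. Luciferase activity from cell lysates at 72 h post infection gave inhibition relative to buffer-only and Salinomycin wells.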
Pf growth 96h – P. falciparum growth inhibition at 96 hour, primary screen for plastid delayed-death inhibitors. P. falciparum luciferase reporter growth, 96 h. Potency, µM (series often up to 28.7 µM), usual class: inhibitors. 320,000 tested, 6.9% active. AID 504834
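Compounds incubated with erythrocytes infected by luciferase-expressing P. falciparum (2% hematocrit, 0.05% parasitemia final) for 96 hours, 37 C in 5% CO2. Growth inhibition scored as decreased luciferase luminescence.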
Hits are given with their value; - = inactive; ? = inconclusive; . = not tested or not shown; ! = a repeat was not active. Most compounds without a hit are left out; they make up all but 14% or so of the library. Unless noted, the call rests on the fitted dose curve; in most records, active means well fitted inhibition curve with a large enough effect; inconclusive means small, poorly fitted or top-dose-only effect, or another doubt; inactive means no such curve, though single readings can be large or run the other way.

SMILES | Pf growth 48h | HCV inhibitor | Lassa entry inh | Marburg entry inh | HCMV inh | Pf growth 96h
COc1ccc(-n2cc(C(=O)NCc3ccccc3Cl)c3ccccc3c2=O)cc1 | . | . | - | . | - | .
Cn1c(N)c(C(=O)COC(=O)Cc2ccc(Cl)cc2)c(=O)n(C)c1=O | ? | - | - | - | - | -
COC(=O)CC=C[C@@H](C)[C@@H](C=NOC[C@@H](O)COCc1ccco1)NS(=O)(=O)c1ccc(C)cc1 | . | . | . | - | . | .
O=C(CN1c2ccccc2Sc2ccccc21)NNC(=S)Nc1ccc(Cl)cc1Cl | - | - | ? | - | - | -
CCc1nc2c(OCc3ccc(OC)cc3)cccn2c1N(C)C(=O)C(C)C | . | . | . | . | - | .
COC(=O)c1cc(CSc2nnc(-c3ccccc3)c(-c3ccccc3)n2)oc1C | - | 25µM | ? | ? | - | ?
Cc1cc(C)n2nc(/C(C#N)=C/c3ccccn3)c(C#N)c2n1 | - | - | 10µM | ? | - | ?
Nc1ncc([N+](=O)[O-])c(N2CCCCCC2)n1 | - | - | - | - | -75 | -
O=C(CN1C(=O)c2ccccc2S1(=O)=O)c1ccccc1 | - | - | 4µM | ? | -65 | .
Cc1cc2c3c([nH]c2cc1S(=O)(=O)N1CCC2(CC1)OCCO2)CCCC3=O | ? | 22.4µM | . | . | ? | ?
CC(C)(O)CN(CCCNC(=S)Nc1ccccc1)C(=S)Nc1ccccc1 | . | - | - | - | - | .
COc1ccc(Br)cc1CN(C)C(C)C(=O)Nc1cc([N+](=O)[O-])ccc1OC (stereo not drawn) | ? | ? | - | 14µM | - | ?
COCCn1c(=NC(=O)/C=C/c2ccccc2)sc2cc(NC(C)=O)ccc21 | ? | - | - | ? | - | 2.6µM
COC(=O)C1=C(C)N=C2SC(C#N)=C(N)N2C1c1ccc(OCc2ccccc2)cc1 (stereo not drawn) | . | ? | - | - | - | 12µM
COCC(C)n1c(SCc2cc(C(=O)OC)c(C)o2)nc2ccccc2c1=O (stereo not drawn) | - | 11µM | ? | ? | - | ?
Cc1cccc(Nc2nc(N)nc(CCl)n2)c1C | ? | - | ? | ? | -96 | 1.5µM
O=C(NCc1ccccc1)C1c2ccccc2OCC(=O)N1Cc1ccccc1 (stereo not drawn) | . | . | . | . | - | .
O=C(N/N=C/c1cccs1)c1n[nH]c2c1CCCC2 | - | - | 2.24µM | ? | -85.4 | -
CC(C)CN1CCNC(=O)C1CC(=O)NCCc1cnn(-c2ccccc2)c1 (stereo not drawn) | - | - | - | - | - | ?
CCCCNC(=O)c1nc2cc(C)c(C)cc2nc1-c1cccc(OC(F)(F)F)c1 | . | . | . | . | - | .
CC1(C(=O)NS(=O)(=O)c2ccc(F)cc2F)CCN1C(=O)c1ccc(C2CCCCC2)cc1 (stereo not drawn) | . | . | . | . | - | .
CCOc1ccc(N(CC(=O)N2CCN(c3ccccc3OC)CC2)S(=O)(=O)c2ccc(F)cc2)cc1 | ? | - | ? | ? | ? | 0.93µM
CCOC(=O)C(NCc1ccc(F)cc1)(NC(=O)c1ccccc1)C(F)(F)F (stereo not drawn) | - | - | ? | - | - | 10.4µM
COc1ccc2c(c1)c1c(c(=O)n(-c3cccc(C)c3)c(=O)n1Cc1cccc(Cl)c1)n2C | . | . | - | . | -67 | .
CC1=C(C(=O)Nc2ccccc2)C(c2ccncc2)n2nnnc2N1 (stereo not drawn) | - | - | - | ? | - | 0.928µM
SMILES | Pf growth 48h | HCV inhibitor | Lassa entry inh | Marburg entry inh | HCMV inh | Pf growth 96h
CC(C)Cn1c(-c2ccc(S(=O)(=O)N3CCCC3)cc2)csc1=Nc1ccccc1 | . | . | ? | - | - | .
COC(=O)c1ccc(NC(=O)CSc2nc3ccc(OC)cc3[nH]2)cc1 | . | . | - | - | - | .
Cc1ccc(NC(=O)CC(C)S(=O)(=O)c2ccc3c(c2)NC(=O)CO3)c(C)c1 (stereo not drawn) | . | . | - | . | - | .
C/C=C/Cn1c(SCc2ccccc2)nc2c1c(=O)[nH]c(=O)n2C | ? | - | 13µM | ? | - | -
COC(=O)C1=C(C)N(C)C(=NCc2cc(OC)c(OC)c(OC)c2)NC1c1cccc(Cl)c1 (stereo not drawn) | . | . | . | . | - | .
O=C(COc1ccc(Cl)cc1Cl)NC(=S)Nc1ccccc1C(=O)O | - | . | . | . | . | -
COc1ccc(-c2nc(CCl)cs2)cc1 | - | - | . | . | - | -
CN1CCn2cnc(C(=O)Nc3ccc(Cl)cc3)c2C1=O | . | . | . | . | - | .
O/N=C(\c1ccccn1)C1CC1c1ccccc1 (stereo not drawn) | - | - | ? | - | -79.4 | ?
CCN(CC)c1ccc(NC(=S)NC(=O)Cc2ccccc2)cc1 | - | - | ? | - | - | -
CCOc1ccc(N2C(=O)c3[nH]nc(-c4ccc(OC)cc4)c3C2c2cccs2)cc1 (stereo not drawn) | . | . | ? | 7.94µM | -95.5 | .
Cc1ccc(S(=O)(=O)Nc2ccccc2C(=O)Nc2nc(-c3ccc(F)cc3)cs2)cc1 | 13µM | 6.3µM | 3.3µM | 2.8µM | -103 | ?
Nc1ccc(C(=O)n2c3ccccc3c3ccccc32)cc1 | - | ? | ? | 4µM | -79 | 2.3µM
COc1cccc(CNC(=O)c2cc(S(=O)(=O)N3CCCC3)cn2C)c1 | 13.1µM | - | . | . | - | 11.7µM
CCCCOC(=O)c1cccc(NC(=O)/C=C/c2ccccc2Cl)c1 | . | . | - | . | -95 | .
Cc1cc(C)cc(NC(=O)NCc2c(-n3cccc3)sc3c2CCCC3)c1 | . | . | - | ? | - | .
CCN(CC)c1nc(Oc2ccc(C(=O)NN)cc2)nc(Oc2ccc(C(=O)NN)cc2)n1 | 9.3µM | - | - | - | ? | 9.3µM
NC(=O)CC(NC(=O)Cc1cccc2ccccc12)c1ccc(NCCCN2CCCC2=O)c([N+](=O)[O-])c1 (stereo not drawn) | ? | - | . | . | - | ?
CCSc1ncnc2sc3c(c12)CCC3 | . | 25µM | - | - | - | -
COc1cc(/C=N/NC(=O)C(Cc2c[nH]c3ccccc23)NC(=O)OCc2ccccc2)cc([N+](=O)[O-])c1O (stereo not drawn) | - | - | 6.31µM | - | - | -
C=CCSc1nc2ccccc2n1C(=O)/C=C/c1ccc(OC)c(OC)c1 | ? | ? | 8.2µM | ? | -102.7 | -
C[C@H](OC(=O)N1CCN(C(c2ccccc2)c2ccccc2)CC1)[C@@H]1O[C@@]2(C)CCC[C@H]1O2 | 6.6µM | - | . | . | ? | 4.7µM
CN(C)c1ccc(NC(=O)C2(c3cccs3)CCOCC2)cc1 | . | . | - | . | - | .
COc1ccccc1CCNC(=O)CCn1nc(C)c2c(C)n(-c3ccccc3)nc2c1=O | - | - | . | . | ? | -
COCCn1c(C)cc(C(=O)COC(=O)c2ccc3c(c2)NC(=O)CS3)c1C | - | ? | - | ? | - | ?
CC(=O)Nc1ccccc1C(=O)C(=O)Nc1cccc(C(=O)N2CCC3(CC2)OCCO3)c1 | - | - | . | - | - | 1.9µM
O=c1c2c([nH]c3ccc(Br)cc13)CCCC2 | 0.33µM | - | ? | - | - | -
COC(=O)c1cccc(NC(=O)CN2CCOCC2)c1 | - | - | - | - | - | 10.4µM
